MCF10A rerep – induces DNA re-replication in MCF 10a normal breast cells. MCF 10A DNA re-replication, Hoechst nuclear intensity, 48 h. Potency, µM (top dose mostly 46.1 µM), most hits filed as activators. actives 2.9% (n = 350,000); further: nearly all actives have a fitted effect of over 50% in size
SW480 rerep – induces DNA re-replication in SW480 colon adenocarcinoma cells; actives 1.8% (n = 340,000); Potency, µM (series often up to 46.1 µM), actives largely listed as activators; SW480 DNA re-replication, Hoechst DNA content imaging, 48 h; AID 624297; further: nearly all actives have a fitted effect of over 55% in size
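Quantitative HTS format with DMSO vehicle controls; 48 hr drug incubation at 37 C, then 40 min Hoechst staining and scanning imager measurement at 405 nm excitation.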
RORg inh – inhibitors of mouse ROR gamma transcriptional activity; Potency, µM (top dose mostly 53.6 µM), usual class: inhibitors; Drosophila S2 Gal4-RORgamma UAS-luciferase reporter, 20 h; actives 5.4% (n = 310,000); AID 2551; further: nearly all actives have a fitted effect of over 60% in size
Target sequence (P51450 whole entry, looked up, the tested form may be a part): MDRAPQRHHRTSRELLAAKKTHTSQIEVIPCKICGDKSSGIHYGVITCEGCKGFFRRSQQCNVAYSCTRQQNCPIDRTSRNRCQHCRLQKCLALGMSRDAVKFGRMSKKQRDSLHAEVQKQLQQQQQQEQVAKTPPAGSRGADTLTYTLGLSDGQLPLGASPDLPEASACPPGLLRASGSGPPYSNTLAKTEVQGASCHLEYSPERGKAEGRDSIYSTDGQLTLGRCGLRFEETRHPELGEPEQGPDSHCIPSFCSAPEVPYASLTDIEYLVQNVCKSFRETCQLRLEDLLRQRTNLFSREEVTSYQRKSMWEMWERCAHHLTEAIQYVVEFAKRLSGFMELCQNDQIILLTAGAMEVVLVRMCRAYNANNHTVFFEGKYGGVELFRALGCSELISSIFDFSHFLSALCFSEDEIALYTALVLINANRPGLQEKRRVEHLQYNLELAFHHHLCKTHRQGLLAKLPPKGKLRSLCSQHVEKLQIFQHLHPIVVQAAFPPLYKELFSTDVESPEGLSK
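Drosophila S2 cells stably expressing Gal4-DBD/mouse RORγ fusion under metallothionein promoter plus UAS-luciferase; compound 1 h, then 700 uM CuSO4 induction for 20 h at ambient temperature; inhibition read as reduced luminescence.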
IL1B secr inh – inflammasome signaling inhibition, IL-1 beta readout | THP-1 LPS/ATP IL-1B secretion, AlphaLISA, 16 h; hits give low values | activity change, % at 57.5 µM | actives 4.7% (n = 360,000) | AID 743279; in the data active means activity change below about -50%; inconclusive means mostly about -30% to -49%
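Secreted IL-1B measured by AlphaLISA bead assay after 16 h compound exposure of THP-1 cells; compounds (final up to 57.5 uM) added 1 h before LPS (250 ng/mL) and ATP (1.25 mM) stimulation; lower signal means less secretion.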
Gal4-VP16 FLuc – Gal4-VP16 reporter inhibition counter-screen; Drosophila S2 Gal4-VP16 UAS-luciferase, luminescence, 20 h; actives 3.5% (n = 310,000); Potency, µM (top dose mostly 53.6 µM), actives largely listed as inhibitors;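 further: Gal4-VP16 expression switched on by copper sulfate through the metallothionein promoter; nearly all actives have a fitted effect of over 50% in size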
Each line names hits and unclear results; the compound was inactive in the other large screens. A selection: hits, their analogues and other compounds. The true share with any hit is near 11%. Unless noted, the call rests on the fitted dose curve; in most records, active means well fitted curve in the direction sought with a large enough effect; inconclusive means small, poorly fitted or top-dose-only effect, or another doubt; inactive means no such curve, though single readings can be large; an effect the other way counts as inactive or inconclusive.

O=C(CC(Nc1ccccc1)C(=O)O)c1ccccc1 (configuration not stated)	RORg inh 11µM, Gal4-VP16 FLuc 7.9µM
CN1CCN(C(=O)/C(=C\c2ccccc2)c2ccccc2)CC1	none
O=C(OCN1C(=O)c2ccccc2C1=O)c1cccnc1SC(F)F	none
CC(C)CNC(=O)c1cccc2c(-c3ccc(F)c(F)c3)coc12	none (no result: MCF10A rerep, SW480 rerep, RORg inh, Gal4-VP16 FLuc)
Cc1cc2nc(-c3ccccc3)c(Cc3ccsc3)n2c(C)c1Br	none (no result: MCF10A rerep, SW480 rerep, RORg inh, Gal4-VP16 FLuc)
Cn1nnnc1NCc1ccccc1F	RORg inh 0.63µM
CC(C)Cn1c(SC(C)C(=O)Nc2ccc3c(c2)OCCO3)nc2ccccc2c1=O (configuration not stated)	RORg inh 13µM
COc1ccc(/C=N/NC(=O)c2ccc(=O)n(C)c2)cc1OC	none
Cc1cccc(NC(=O)CSc2nc(C)c(CC(=O)c3ccc(Br)cc3)c(C)c2C#N)c1C	MCF10A rerep 1.03µM
Nc1nc(Cl)cc(N2CCC(c3cc(-c4ccc(Cl)cc4)n[nH]3)CC2)n1	MCF10A rerep 25.9µM, SW480 rerep 16.4µM, RORg inh inconclusive, Gal4-VP16 FLuc inconclusive
C=CCNc1nc(-c2sc(NC(=O)CC)nc2C)cs1	MCF10A rerep inconclusive, RORg inh inconclusive, IL1B secr inh inconclusive
CC(=O)NC(c1ccc(Cl)cc1)c1ccc2cccnc2c1O (configuration not stated)	none (no result: RORg inh, Gal4-VP16 FLuc)
COc1ccc(N/C(=C/[N+](=O)[O-])SC)cc1	IL1B secr inh -57
COc1ccc(-c2nnc(NC(=O)CSc3ccc(C)cc3)s2)cc1OC	none
Cn1c(C(=O)NCCCN2CCc3ccccc3C2)cc2c(=O)n(C)c3ccccc3c21	IL1B secr inh -53
O=C(O)c1cc([N+](=O)[O-])ccc1NCc1ccccn1	none (no result: RORg inh, Gal4-VP16 FLuc)
COc1ccc(CC2(CO)CCN(Cc3cnn(-c4ccc(F)cc4)c3)CC2)cc1	SW480 rerep inconclusive
COc1ccc(/C=N/NC(=O)c2ccc[nH]2)cc1	none
C[C@]12CCC(=O)CC1CCC1C2CC[C@@]2(C)C1CC[C@@]21CCO1 (some centres not stated)	MCF10A rerep inconclusive
CN1CCCN([C@@H](c2ccccc2)c2ccc(Cl)cc2)CC1	none (no result: MCF10A rerep, SW480 rerep, IL1B secr inh)
C/C=C(\C)C(=O)C[Si](C)(C)c1ccccc1	none (no result: MCF10A rerep, SW480 rerep, IL1B secr inh)
O=C(CSc1ncnc2ccccc12)Nc1ccc2c(c1)OCO2	MCF10A rerep inconclusive, IL1B secr inh -65
Cc1ccc(NC(=S)NN2CCOCC2)c(C)c1	RORg inh 11µM, Gal4-VP16 FLuc inconclusive
CC1Sc2ccc(S(=O)(=O)N3CCC(C(=O)Nc4cccc(Cl)c4)CC3)cc2NC1=O (configuration not stated)	SW480 rerep inconclusive, RORg inh inconclusive, IL1B secr inh inconclusive, Gal4-VP16 FLuc inconclusive
O=c1oc2ccccc2cc1-c1nnc(NCc2ccco2)s1	MCF10A rerep 9.2µM, SW480 rerep 13µM, IL1B secr inh inconclusive, Gal4-VP16 FLuc inconclusive
CC(C)CNc1ncnc2c1ncn2[C@H]1CN(Cc2ccc3c(c2)OCO3)C[C@@H](CO)O1	none (no result: MCF10A rerep, SW480 rerep, RORg inh, Gal4-VP16 FLuc)
O=C(O)CSc1nc2ccccc2o1	none
CC(C)(C)c1cnnn1-c1ccc(C(=O)CCl)cc1	MCF10A rerep 16µM, SW480 rerep inconclusive, RORg inh inconclusive, IL1B secr inh -106, Gal4-VP16 FLuc inconclusive
O=C(CCl)N1c2ccccc2CCc2ccccc21	RORg inh 11.2µM, Gal4-VP16 FLuc inconclusive (no result: MCF10A rerep, SW480 rerep, IL1B secr inh)
CN1CCN(C(=O)c2cc3c(c(-c4cccc(-c5cc6ccccc6o5)c4)n2)[C@@H](CCO)N(S(=O)C(C)(C)C)C3)CC1 (some centres not stated)	none (no result: MCF10A rerep, SW480 rerep, RORg inh, Gal4-VP16 FLuc)
COc1ccccc1-c1ncn(Cc2cccc(-c3ccccc3)c2)c1CC(C)C	IL1B secr inh -91 (no result: MCF10A rerep, SW480 rerep, RORg inh, Gal4-VP16 FLuc)
O=C(Nc1ccc(Cl)cc1)N[C@@H]1CC[C@H](CCNS(=O)(=O)c2ccccc2F)O[C@@H]1CO	none (no result: MCF10A rerep, SW480 rerep, RORg inh, Gal4-VP16 FLuc)
CC(C)(C)CC(C)(C)NC(=S)Nc1ccc2nc(-c3ccccn3)c(-c3ccccn3)nc2c1	SW480 rerep inconclusive, RORg inh 7.1µM, Gal4-VP16 FLuc inconclusive
COc1cc([N+](=O)[O-])c(OC)cc1SCc1n[nH]c(=S)n1-c1ccc(C)cc1	RORg inh 2.24µM
Cc1ccc(S(=O)(=O)c2cc3c(=O)n4ccccc4nc3n(C)c2=N)cc1C	MCF10A rerep 4.1µM
CN1CCN(C(=O)c2cc3ccccc3[nH]2)CC1	none
C=CCNC(=S)Nc1cccc2ccccc12	none
N=c1c2c(n(Cc3cccc(Cl)c3)c3c1CCC3)CCCC2	RORg inh inconclusive, IL1B secr inh -79
CNC(=O)c1c(NC(=O)c2ccc(S(=O)(=O)N3CCCCC3C)cc2)sc2c1CCN(C)C2 (configuration not stated)	MCF10A rerep 21µM, SW480 rerep inconclusive
C[C@@H]1CN([C@@H](C)CO)C(=O)CCCn2cc(nn2)CO[C@H]1CN(C)C(=O)Oc1ccccc1	none (no result: MCF10A rerep, SW480 rerep, RORg inh, Gal4-VP16 FLuc)
COC(=O)[C@@]12C[C@@H](CC(=O)NCc3cccc4ccccc34)C(=O)N(CCc3ccc(OC)c(OC)c3)C1=CCC(C)(C)C2	none (no result: MCF10A rerep, SW480 rerep, RORg inh, Gal4-VP16 FLuc)
Cc1cccnc1NC(=O)c1ccc(Br)o1	none (no result: RORg inh, Gal4-VP16 FLuc)
O=C1C2CCCN2C(=S)N1c1cc(Cl)ccc1Cl (configuration not stated)	MCF10A rerep inconclusive, IL1B secr inh -65.6 (no result: RORg inh, Gal4-VP16 FLuc)
O=C(Nc1cc(Cl)ccc1-n1cncn1)c1ccco1	none (no result: RORg inh, Gal4-VP16 FLuc)
CCCS(=O)(=O)NCc1ccc2c(c1)cc(C)n2C	IL1B secr inh -68.8
Cc1ccccc1NC(=S)N1CCN(Cc2ccc3c(c2)OCO3)CC1	RORg inh inconclusive, Gal4-VP16 FLuc inconclusive
COc1ccc(CC(N)c2csc(NC(=O)c3cc(C(C)(C)C)nn3Cc3ccccc3)n2)cc1 (configuration not stated)	IL1B secr inh -78 (no result: MCF10A rerep, SW480 rerep, RORg inh, Gal4-VP16 FLuc)
COc1ccc(N2CC(C)(C)[C@H](CC(=O)Nc3ccccc3)C2=O)cc1	none (no result: MCF10A rerep, SW480 rerep, RORg inh, Gal4-VP16 FLuc)
CCOc1ccc(Br)cc1C1C(C(=O)OC)=C(N)Oc2cc(N(C)C)ccc21 (configuration not stated)	MCF10A rerep 10µM, SW480 rerep inconclusive
CC(=O)NCCNc1nc2cc(-c3cccc(Cl)c3)sc2c(=O)n1C	none (no result: MCF10A rerep, SW480 rerep, RORg inh, Gal4-VP16 FLuc)
CN(/N=C/c1ccc(O)cc1O)c1ncc(C(F)(F)F)cc1Cl	MCF10A rerep inconclusive, RORg inh 7.9µM
O=C(O)c1ccccc1C(=O)c1cccc2c(Br)cccc12	none (no result: RORg inh, Gal4-VP16 FLuc)
O=C(Nc1ccc(NC(=O)c2cccs2)c(Cl)c1)c1ccco1	none
